# ssDAF12 agonist: activators of S. stercoralis DAF-12 nuclear receptor | HEK293 ssDAF-12/GRIP1 lit1-tk-luc reporter, luminescence; % of 3 µM dafachronic acid response | activation, % at 6.8 µM | actives 1% (n = 370,000) | AID 652126;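 active = activation above the mean over all tested compounds plus 3 SD, cut at about 0.9% in these data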;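 also: 0% = DMSO-only wells and 100% = 3 µM delta7-dafachronic acid wells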
# hgDAF12 agonist: agonists of H. glycines DAF-12 nuclear receptor; AID 687014; actives 1.8% (n = 370,000); HEK293 GAL4-hgDAF12 UAS-luciferase reporter, agonist luminescence; normalized to butyrate control; activation, % at 6.8 µM;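 active = activation above a cutoff set at the mean of all screened compounds plus 3 SD, cut at about 10% in these data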;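 also: 0% = DMSO wells and 100% = sodium butyrate wells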
# DAX1 inh-1: NR0B1 (DAX1) inhibition. actives 0.99% (n = 340,000). HEK293 Gal4-DAX1 luciferase reporter, luminescence. P51843. inhibition, % at 6.75 µM;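 active = inhibition above the mean over all tested compounds plus 3 SD, cut at about 4.2% in these data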;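 also: 0% = DAX1-transfected cells with DMSO and 100% = empty-vector control cells with DMSO; inhibition shows as a rise in luminescence from relieved DAX1 repression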
# DAX1 inh-2: blocks DAX1 repression of SF-1 activated StAR promoter | HEK293T StAR-luciferase reporter, SF-1/DAX-1 repression relief | inhibition, % at 6.8 µM | actives 1.1% (n = 370,000) | AID 652010;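 active = inhibition above the mean over all tested compounds plus 3 SD, cut at about 3.6% in these data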;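 also: 0% = DAX-1 cells with DMSO and 100% = cells lacking DAX-1 with DMSO; higher inhibition means more luminescence from relief of DAX-1 repression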
# hcDAF12 agonist: activators of H. contortus DAF-12 nuclear receptor; actives 1.4% (n = 370,000); HEK293 hcDAF-12 lit1-tk-luc reporter, luminescence; 0% DMSO, 100% Δ7-dafachronic acid; activation, % at 6.8 µM;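 active = activation above the mean of all tested compounds plus 3 SD, cut at about 5.5% in these data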;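 also: 100% = response to 3 µM Δ7-dafachronic acid high control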
# Rev-erbA mod: Rev-erb alpha (human) modulation. P20393. Rev-erbα–FITC-DNA binding, fluorescence polarization, 90 min. activity, % at 10 µM. actives 0.79% (n = 370,000). AID 1259318;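 active = activity above about 14%, limit read from the data; passing the limit was not always enough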;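 also: 0% = DMSO wells with 35 nM protein and 100% = DMSO wells with 750 nM protein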
# Target sequence (P20393 whole entry, looked up): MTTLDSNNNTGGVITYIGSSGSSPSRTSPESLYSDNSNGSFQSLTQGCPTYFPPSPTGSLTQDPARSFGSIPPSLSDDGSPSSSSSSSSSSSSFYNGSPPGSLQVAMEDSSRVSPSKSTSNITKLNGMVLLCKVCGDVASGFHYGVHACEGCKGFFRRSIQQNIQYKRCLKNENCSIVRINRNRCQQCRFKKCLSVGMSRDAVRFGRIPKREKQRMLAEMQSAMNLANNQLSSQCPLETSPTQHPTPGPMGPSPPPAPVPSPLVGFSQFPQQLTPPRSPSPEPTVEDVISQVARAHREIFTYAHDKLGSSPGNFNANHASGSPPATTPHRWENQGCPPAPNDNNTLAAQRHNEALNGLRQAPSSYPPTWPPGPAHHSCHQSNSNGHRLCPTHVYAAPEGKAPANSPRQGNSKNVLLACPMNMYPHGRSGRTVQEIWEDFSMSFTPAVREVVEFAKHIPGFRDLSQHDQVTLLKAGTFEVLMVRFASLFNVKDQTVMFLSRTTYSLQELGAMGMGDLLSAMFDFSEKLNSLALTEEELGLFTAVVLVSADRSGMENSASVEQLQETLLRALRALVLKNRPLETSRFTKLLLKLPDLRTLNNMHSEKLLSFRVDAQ
# DAX1 inh confirm: confirmation of human DAX1 (NR0B1) inhibitors; shares compounds with DAX1 inh-2; HEK293T StAR-promoter luciferase reporter, SF-1/DAX-1 repression; inhibition, % at 6.8 µM; actives 87% (n = 2,400); AID 652134;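 active = inhibition above the average of every tested compound plus 3 SD, cut at about 3.8% in these data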;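 also: 0% = DAX-1 cells with DMSO and 100% = no DAX-1 control cells with DMSO; active compounds raise luminescence by relieving repression of the StAR reporter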
# SF1 AF2mut Luc: nonselective inhibitor or artifact in SF-1 mutant DAX1 counter-screen; actives 78% (n = 2,400); HEK293 StAR-luciferase, SF-1 AF2 mutant, luminescence; inhibition, % at 6.8 µM; shares compounds with DAX1 inh-2;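 active = inhibition above the mean of all tested compounds plus 3 SD, cut at about 3% in these data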;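 also: 0% = DAX-1 transfected cells with DMSO and 100% = cells without DAX-1 with DMSO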
# LXRb hcDAF ctr: LXR-beta agonism as hcDAF-12 counter-screen; shares compounds with hcDAF12 agonist; HEK293 Gal4-LXR tk-luc reporter, luminescence, 24 h; normalized: DMSO 0%, positive control 100%; activation, % at 6.8 µM; AID 743027; 3,400 tested, under 10 active;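 active = mean percent activation of the reporter above a cutoff set as the average over tested compounds plus their standard deviation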
# hcDAF12 conf: confirmation of H. contortus DAF-12 agonists. shares compounds with hcDAF12 agonist. HEK293 hcDAF-12 lit1-tk-luc reporter, luminescence; % of Δ7-dafachronic acid response. activation, % at 6.8 µM. actives 61% (n = 3,400);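 active = mean activation across triplicate tests above the threshold derived from the earlier primary screen, cut at about 5.5% in these data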;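 also: 0% = DMSO only wells and 100% = 3 µM Δ7-dafachronic acid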
# * marks the source's active call; other numbers are inactive results; . = not tested or not shown. This is a sample that favours compounds with a hit; in the whole collection about 4.8% have one here.
SMILES,ssDAF12 agonist,hgDAF12 agonist,DAX1 inh-1,DAX1 inh-2,hcDAF12 agonist,Rev-erbA mod,DAX1 inh confirm,SF1 AF2mut Luc,LXRb hcDAF ctr,hcDAF12 conf
Nc1ccccc1-n1nc2ccc3ccccc3c2n1,3.1*,20*,4.6*,9.6*,18*,-11,15*,8.5*,3,23*
NC(=O)[C@@H]1CCCN1C(=O)[C@@H](Cc1ccccc1)NC(=O)[C@H]1O[C@@H](n2ccc(=O)[nH]c2=O)[C@H](O)[C@@H]1O,-1,-1,.,-1,1,-1,.,.,.,.
O=C1CCC2(CCC(c3ccccc3)CC2)N1CCO (stereo not given),-1,1,.,-1,-2,-5,.,.,.,.
CC(C)(C)c1ccc(/C=N/NC(=O)c2ccccn2)cc1,0,13*,-2,12*,7.2*,-3,14*,6.2*,2,9.5*
Cc1ccc(-c2c(NC(=O)Nc3ccc(F)cc3)nc3ncccn23)cc1,-1,4,.,-2,1,6,.,.,.,.
Clc1cnc(N/N=C/c2ccco2)c(Cl)c1,0,11*,1,4.8*,7.9*,-1,14*,8.8*,1,8.0*
Cc1ccc(NC(=S)NNC(=O)CSc2nc3sc4c(c3c(=O)n2-c2ccccc2)CCCC4)cc1,-1,0,.,1,1,-1,.,.,.,.
O=C(/C=C/Nc1ccccc1C(F)(F)F)c1ccco1,1.1*,19*,1,4.9*,10*,0,13*,8.3*,1,9.1*
NS(=O)(=O)c1ccc(CCNC(=O)c2cc(-c3ccc(Br)cc3)nc3ccccc23)cc1,-2,-1,-1,-2,-2,17,.,.,.,.
Cc1ccc2nc(-c3ccc(NC(=O)C4CCCO4)cc3)[nH]c2c1 (stereo not given),1,9,-1,7.3*,7.7*,-6,12*,6.2*,2,5
O=C(NC1=N[C@@]2(C=C3CCCCC3n3c(=O)n(-c4ccccc4)c(=O)n32)[C@H](Cc2ccccc2)N1Cc1ccccc1)c1ccccc1 (stereo not given in full),-1,-2,.,0,-2,-4,.,.,.,.
COc1ccc(-c2cc3nc(C)n(N)c(=O)c3s2)cc1,-3,-9,-9,-1,-4,15,.,.,.,.
CC[C@@H](CCCc1ccccc1OC)CCS(=O)(=O)C(C)(C)C,-2,1,.,-1,-1,-8,.,.,.,.
CN1CCN(S(=O)(=O)c2ccc(NC(=S)NC(=O)C3CCCCC3)cc2)CC1,-1,3,0,-1,0,-3,.,.,.,.
COCC1CCN(C(=O)c2cc(COc3ccc(OC)c4ccccc34)on2)C1 (stereo not given),1,11*,2,5.6*,8.1*,-6,5.4*,5.1*,1,7.7*
Clc1ccccc1/C=N/NC1=Nc2cccc3cccc1c23,2.8*,18*,4.3*,4.6*,16*,13,18*,8.0*,1,15*
Cn1ccc(C(=O)Nc2sc3c(c2C(N)=O)CCCCC3)n1,-1,12*,2,10*,7.8*,-9,4.9*,3,1,6.9*
Cc1cc(N/C=C/C(=O)c2cccs2)ccc1F,2.1*,24*,6.5*,5.2*,10*,0,17*,9.5*,2,16*
CCCc1nc2ccc(C)cn2c1Cc1ccccc1,1.3*,7,.,4.6*,7.2*,-4,2,3.8*,0,7.3*
CCCCCC(=O)O[C@]1(C(C)=O)CCC2C3CCC4=CC(=O)CC[C@]4(C)C3CC[C@@]21C (stereo not given in full),.,.,.,.,.,-5,.,.,.,.
COc1ccc(C(c2c(C)n(C)n(-c3ccccc3)c2=O)c2c(C)n(C)n(-c3ccccc3)c2=O)cc1OC,-1,2,1,0,-2,-2,.,.,.,.
CC(C)(C)c1ccc(C(=O)Nc2cnccn2)cc1,0,10,-1,5.3*,6.7*,-5,14*,7.3*,1,5
Cc1ccc(C(=O)/C=C/Nc2ccccc2C(N)=O)cc1,1.8*,12*,-2,4.7*,7.0*,5,12*,7.0*,2,7.0*
CCOC(=O)c1sc2nc(N3CCCC3)c3c(c2c1N)CC(C)(C)OC3,-1,-3,-1,0,-4,-2,.,.,.,.
COC(=O)C1CN(Cc2cn(Cc3ccc(F)cc3)nn2)CCS(=O)(=O)N1Cc1ccc(OC)cc1 (stereo not given),-2,2,.,0,-4,2,.,.,.,.
SMILES,ssDAF12 agonist,hgDAF12 agonist,DAX1 inh-1,DAX1 inh-2,hcDAF12 agonist,Rev-erbA mod,DAX1 inh confirm,SF1 AF2mut Luc,LXRb hcDAF ctr,hcDAF12 conf
Brc1csc(/C=N/Nc2nc3ccccc3s2)c1,2.4*,20*,4,5.9*,13*,0,15*,11*,2,9.1*
CC(C)CNc1cccc2c1S(=O)(=O)N(Cc1cn(Cc3cccc(F)c3)nn1)Cc1ccccc1O2,-1,-2,.,0,-1,6,.,.,.,.
COc1ccc2sc(NCc3ccccc3)nc2c1,0,6,1,6.5*,7.1*,8,7.1*,6.6*,1,4
N#Cc1ccc(OC[C@@H](O)CN2CCC(C(O)(c3ccccc3)c3ccccc3)CC2)cc1F,-1,-1,.,1,-2,2,.,.,.,.
CC1(O)C(c2ccccc2)=Nc2ccccc21 (stereo not given),0,11*,4.5*,5.3*,9.9*,2,13*,7.6*,1,6.5*
Clc1ccc(OCc2nc(-c3ccccn3)no2)c(Br)c1,0,6,-1,6.7*,6.8*,-5,18*,8.1*,2,10*
Cc1ccc2c(c1)Cc1nc3ccccc3nc1-2,2.8*,20*,-2,7.4*,17*,10,14*,8.5*,2,15*
COC(=O)[C@]12C[C@H](CC(=O)NCCCCc3ccccc3)C(=O)N(Cc3ccc(Cl)cc3Cl)C1=C[C@H](COCc1ccccc1)O[C@@H]2C,-1,0,.,0,-1,5,.,.,.,.
O=C(/C=C/c1ccc(S(=O)(=O)N2CCOCC2)cc1)NCc1ccccc1Cl,-2,-2,-1,-1,-2,2,.,.,.,.
CC1=NN(c2nc(-c3ccc(C)cc3)cs2)C(=O)C1N=Nc1cccc(O)c1 (stereo not given),-1,-3,-1,0,-1,-4,.,.,.,.
O=C(NC1CC1)c1sc2cc(F)ccc2c1Cl,-1,2,1,2,1,0,.,.,.,.
